Measured values from the supplement of paper PMC3334620.
Over roughly 33,000 sequences, “E-score (-0.5 to 0.5)” has its median near -0.013; the highest 2% begin near 0.3. What follows is part of a selection rich in the highest values, with near analogues and random picks from the rest.

Target: T1, Msn1 (UniProt P22148)
T1 sequence: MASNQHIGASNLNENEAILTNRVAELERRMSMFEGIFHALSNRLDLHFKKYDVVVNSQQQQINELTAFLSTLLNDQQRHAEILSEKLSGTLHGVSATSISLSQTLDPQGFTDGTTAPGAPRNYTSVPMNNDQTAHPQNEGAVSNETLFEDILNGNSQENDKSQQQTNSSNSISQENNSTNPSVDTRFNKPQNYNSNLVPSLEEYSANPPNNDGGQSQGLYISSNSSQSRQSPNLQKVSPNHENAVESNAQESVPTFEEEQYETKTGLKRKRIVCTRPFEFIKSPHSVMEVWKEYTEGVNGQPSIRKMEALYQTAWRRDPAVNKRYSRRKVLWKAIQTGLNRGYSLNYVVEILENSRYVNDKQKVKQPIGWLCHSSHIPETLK
Assay: PBM E-score (8-mer binding enrichment) (E-score (-0.5 to 0.5)); higher = stronger / more preferred TF binding
Details: protein concentration: 200 nM; construct: GST-full length
Summary of the method: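 The E-score, a modified Wilcoxon-Mann-Whitney statistic, was computed by the Universal PBM Analysis Suite for every ungapped eight-base word pooled with its reverse complement. Scans behind it were normalised with masliner after bound GST-tagged yeast transcription factors were detected with fluorescent anti-GST. The proteins, at about 100-200 nM, had been applied to universal all-10-mer Agilent arrays made double-stranded by primer extension.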

Sequence | PBM E-score
CTTTTGAC | 0.0513
GCAGACAC | 0.203
ACAAGGAC | 0.358
GCGCGCGA | 0.0948
CCTGTCCG | 0.117
GTAGTACA | 0.167
CCTGTCCA | 0.156
GCTCTGCC | -0.281
GGAGCTCA | -0.0253
ATCGTTTA | 0.141
CGTACAAG | 0.0872
ATATGTTA | -0.0436
CCACAAGC | -0.0513
GTTGTCTA | 0.165
CCGATTTA | 0.109
AACGTTAA | 0.137
AATGTGTC | 0.3
GCAAATAA | 0.0601
CAGTCCTA | 0.0807
TAGACATA | 0.41
ACAATGGG | 0.196
CAGAGGAC | 0.0901
ATGTTTTG | 0.12
CCCGTCGC | -0.27
CCATTGTA | 0.193

Sequence | PBM E-score
CTCCTTCA | -0.3
GACAAAAC | 0.451
CTCAACGC | -0.267
TCAGTACA | 0.319
AAGCCTCT | -0.17
ACACATTA | 0.0185
AGTGGGGA | -0.185
ATTACAAT | 0.155
AGAGGCAA | -0.0984
CATTTGCA | 0.0736
GATGTCGA | 0.0163
AATGTCTC | 0.463
CCGGGATC | 0.0583
AACAATCC | 0.136
CCGGGACG | -0.0555
ATTATGTA | 0.149
AGAGATTG | -0.0815
CAAACGAG | 0.099
ATCGTGCC | 0.0402
CCATTTGA | -0.0557
GCACCCGC | -0.163
AGACATTA | 0.429
ATTTGTTA | 0.087
ATCGCTAG | 0.022
AGGCGTAG | -0.189

Sequence | PBM E-score
AGTTAGAC | 0.124
AATTAGTC | 0.272
AAATGTAA | 0.238
AGCATGCG | -0.0235
CGTATGTA | 0.148
CTTAGGAC | 0.269
AATGGCCT | -0.164
CATATGTC | 0.449
ATAGACCA | -0.0849
AACCTAAA | 0.121
ATCTTGCA | 0.0688
AGTGTCCG | 0.179
AAAAATGA | 0.143
GACCATTA | 0.0825
GGAGCGAA | 0.0407
ATACAAAC | 0.125
ACCGATTC | -0.0811
AAGTCCTA | 0.409
ATTTGTCG | 0.451
CTGTCTAC | -0.0627
AAATATAC | 0.0952
TACCGGGA | 0.148
AGTAAAAC | -0.0534
TCTAGCAA | 0.0862
AGGACATC | 0.477

Sequence | PBM E-score
ACGGACAA | 0.474
GTGTCTGA | 0.185
AAAAAATG | 0.287
GGAGACCA | -0.0845
CAGTTGTA | 0.069
CAGGCGGA | 0.223
CTCTATGC | -0.0926
AATTTCAG | 0.127
ACGTCTGG | 0.154
CCATTGTC | 0.311
GTTGAATA | 0.0705
AAAAGTCC | 0.467
GATCTTAC | 0.00117
ATGTGTCA | 0.217
ATTTCGGA | 0.239
ACTGAACA | 0.0547
CCAAATGG | 0.169
ACTTGCCT | -0.136
CAAATCAA | 0.126
CTTGTCAC | 0.296
AACTACTT | 0.00311
ATGTACTA | 0.233
AATGTACA | 0.294
GCCCATGA | -0.081
CTGTCCAA | 0.287

Sequence | PBM E-score
AACATGAT | 0.173
CACATTTA | 0.15
GATTCTAA | 0.0481
ATTGTGTC | 0.314
CAGCAGAC | 0.0732
CTGTGTAC | 0.197
AATTAATT | 0.168
TTATTAAA | 0.29
CACATACA | 0.0971
CTGTCCAC | 0.184
AAGGTCGT | -0.0332
AAACGTCC | 0.317
ATGTCGTC | 0.191
GGAACGAA | 0.0279
GCTGCTCC | -0.218
GTGTACAA | 0.32
GATGTCAA | 0.0785
GGGACATA | 0.488
CAGCGTTA | -0.131
GAATGTCA | 0.373
AACATGGA | 0.159
CGCAGACC | -0.123
ACCGGACT | 0.0676
GCATGCCC | 0.101
CGAGTGGC | -0.181

Sequence | PBM E-score
TGCAGACA | 0.33
GAAGGACC | -0.139
CCTGTTGA | -0.00042
ATTAGAGA | 0.00489
GCCAAAGC | -0.0464
ACGTGTCG | 0.0594
AAAAAATC | 0.105
AGGACAGA | 0.437
CCCTGCAG | -0.245
CGACATAA | 0.286
ACCTCGAG | -0.0305
CGTCTGCA | 0.0663
ACAGTGCG | -0.181
AACATCCC | 0.0693
CTTCGTCC | -0.0108
TAGAAGGA | -0.21
ACATTTGA | 0.311
GAAATGGA | -0.0913
CAATGTGC | -0.121
AAAGTCCT | 0.427
CCCTTACC | -0.181
GTGTCGCA | 0.0382
CTGGTCCC | -0.218
AAAAGTAT | 0.17
CCTTGCCG | -0.0395

Sequence | PBM E-score
CTGGGACC | -0.269
CTAGTACA | 0.308
TATGGACA | 0.476
ACATGTAG | 0.244
CCATGGAG | -0.119
AAAACAAT | 0.127
GCGAGGAC | 0.0256
TGACATAA | 0.364
AGGGTAAC | -0.177
CAATTGTA | 0.184
TAGGGAGA | -0.215
ACAAAGTC | 0.236
AGATTGTA | 0.091
AATATGTC | 0.478
GTCCGAAA | 0.312
AAGTCCTC | 0.244
ACAAACAC | 0.337
CGCGGTCC | -0.0855
TCAACGGA | -0.0103
CTGGAGTC | -0.182
CCAAAAGC | 0.0259
ATGTCAAA | 0.323
TCTTGTCA | 0.238
GCGGGACC | -0.22
CTTGTGTA | 0.114

Sequence | PBM E-score
AGATTGTC | 0.369
AGACAACA | 0.248
ACACTGTC | 0.165
TATAAAAA | 0.318
AGAACAAA | 0.303
GGAATAAA | 0.119
ATTCCGGA | 0.313
TGGCCCCA | -0.338
CCGGGACA | 0.457
AGTCAGAA | -0.0729
ACGACAAC | 0.227
AGGAATTC | -0.0844
ATAAATTA | 0.343
GACAGAAA | 0.291
ATTATAAT | 0.307
GACAAACA | 0.456
ACGGTCAT | 0.0534
AATTGTGC | 0.0159
GCCGGACA | 0.357
AACATTAC | -0.108
AGGACAGC | 0.078
TCAGGAGA | -0.0143
CTGTCTCA | 0.087
GGTCCGGA | 0.216
AAAGTCGT | 0.223

Sequence | PBM E-score
CGTGGGAA | -0.0248
GCTTTTCC | -0.0951
AGGACACA | 0.472
AAGAGACA | 0.288
TAAGACCA | -0.13
ATAAAATG | 0.341
CTGTCAAA | 0.0466
GACATATA | 0.448
AGTTCGCC | 0.00171
GATAGACA | 0.331
GAATTGTC | 0.392
GCCTAGTA | -0.087
CCGCTCAC | -0.22
GCTGGACA | 0.276
AGCTTGAT | -0.0595
AAAACGCC | 0.045
CTTTGTTC | 0.0603
GGTCTGAA | 0.0803
CACATACC | 0.0401
